# In publication PMC4336329 (PLoS ONE, 2015):
# Among all 310,000 compounds or so, about 14,000 (4.5%) showed an effect of 50% or more. Effects have a minus sign here. The list comes from a sample in which strong results are over-represented; it also holds similar structures and randomly drawn compounds.
# Target: human ether-à-go-go-related gene (hERG) potassium channel (human, UniProt Q12809)
# Assay: primary screen, population patch clamp on CHO cells stably expressing hERG; higher = less effect of the substance
# 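Further: peak tail current of the secondary pulse compared with the same well before compound.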
# Chain of human ether-à-go-go-related gene (hERG) potassium channel (Q12809 whole entry, looked up): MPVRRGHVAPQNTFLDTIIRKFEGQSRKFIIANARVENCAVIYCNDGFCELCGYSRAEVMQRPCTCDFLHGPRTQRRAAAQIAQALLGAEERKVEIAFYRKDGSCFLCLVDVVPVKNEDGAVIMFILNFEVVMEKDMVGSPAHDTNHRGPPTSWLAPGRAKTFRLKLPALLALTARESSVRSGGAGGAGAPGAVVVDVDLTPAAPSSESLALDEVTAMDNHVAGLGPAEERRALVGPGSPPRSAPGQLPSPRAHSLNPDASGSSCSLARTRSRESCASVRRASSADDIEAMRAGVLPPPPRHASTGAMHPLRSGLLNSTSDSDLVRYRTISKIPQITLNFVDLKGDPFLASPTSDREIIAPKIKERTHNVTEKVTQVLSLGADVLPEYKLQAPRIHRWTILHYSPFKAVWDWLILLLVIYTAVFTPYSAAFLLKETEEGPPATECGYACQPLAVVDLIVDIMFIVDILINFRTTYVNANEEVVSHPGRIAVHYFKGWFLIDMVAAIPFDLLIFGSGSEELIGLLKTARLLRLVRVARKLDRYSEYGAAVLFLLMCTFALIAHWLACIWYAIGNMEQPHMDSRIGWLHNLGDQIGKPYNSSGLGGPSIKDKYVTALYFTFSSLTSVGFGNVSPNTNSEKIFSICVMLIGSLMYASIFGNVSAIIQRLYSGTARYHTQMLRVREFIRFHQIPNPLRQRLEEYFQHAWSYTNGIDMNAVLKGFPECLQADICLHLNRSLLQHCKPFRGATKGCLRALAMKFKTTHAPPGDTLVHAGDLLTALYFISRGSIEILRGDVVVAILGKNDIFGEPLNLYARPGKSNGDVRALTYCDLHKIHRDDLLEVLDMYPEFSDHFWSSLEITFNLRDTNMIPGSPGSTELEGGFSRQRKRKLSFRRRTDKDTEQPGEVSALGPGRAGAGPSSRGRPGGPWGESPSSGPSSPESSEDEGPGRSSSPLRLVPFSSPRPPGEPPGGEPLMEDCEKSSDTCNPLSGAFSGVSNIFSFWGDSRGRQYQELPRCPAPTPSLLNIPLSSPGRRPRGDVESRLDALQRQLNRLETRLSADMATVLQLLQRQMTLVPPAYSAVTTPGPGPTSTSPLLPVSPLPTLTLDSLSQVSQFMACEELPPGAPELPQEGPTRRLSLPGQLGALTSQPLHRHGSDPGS
row,SMILES,"hERG current change (%, negative = inhibition) at 10uM [%]"
1,COC(=O)Cn1c(=NC(=O)c2nc3ccccc3s2)sc2cc(S(N)(=O)=O)ccc21,6.74
2,CCOC(=O)C1=C(c2ccccc2)OC(N)=C(C#N)C1c1cccs1 (stereo not shown),3.11
3,CN1CCN(S(=O)(=O)c2ccc(Cl)c3ccccc23)CC1,-1.62
4,CSCCC(NC(=O)c1ccc(Cl)cc1Cl)C(=O)OCC(N)=O (stereo not shown),-5.4
5,Cl.N/C(=N\O)C1COc2ccccc2O1 (stereo not shown),16.4
6,O=C1C=C(c2cccc(CO)c2)C[C@@H](c2ccc(F)cc2)C1,-45.3
7,COc1ccc(C(=O)N(Cc2ccccc2)c2cccc(C)c2)cc1S(=O)(=O)N1CCOCC1,-35.8
8,O=C(c1cc2sccc2n1Cc1ccc(F)cc1)N1CCCc2ccccc21,15.3
9,COc1ccc(C2c3ccc4ccccc4c3Oc3ncn(CCN(C)C)c(=N)c32)cc1 (stereo not shown),-77.2
10,O=C(CN1CCN(c2ccccn2)CC1)NCCc1ccccc1,-9.55
11,Cc1ccc(Cl)cc1N1CCN(C(=O)CCCn2c(=O)c3cccn3c3cccnc32)CC1,-15.1
12,COC(=O)C1=C(c2ccc(C(C)=O)cc2)C[C@@H]2CC[C@H]1N2C(=O)N1CCCC1,0.9
13,CC1CCc2nn(CC(=O)Nc3ccc(F)cc3F)cc2C1 (stereo not shown),-2.61
14,O=C(CCn1nc(-c2ccc(Cl)cc2)ccc1=O)N1CCN(c2ccc(F)cc2)CC1,-52.9
15,COc1cccc2sc(=NC(=O)CS(=O)(=O)c3ccc(Cl)cc3)n(C)c12,-60.8
16,Cc1cc(/C=N/NC(=O)c2nn(C)cc2Cl)c(C)n1-c1cccc(Br)c1,8.09
17,C/C(=N\NC(=O)C1(C)CC1(Br)Br)c1ccc(NC(=O)c2ccc(C)o2)cc1 (stereo not shown),-8.92
18,CNC.Cc1cccn2c(NCC3CCCO3)c(C(C)C)nc12.Cl (stereo not shown),-12.7
19,CCCOC(c1ccccc1)(c1ccccc1)C(Oc1nc(C)cc(C)n1)C(=O)O (stereo not shown),21.5
20,CCCOc1ccc(N2CC(C(=O)Nc3ccccc3F)CC2=O)cc1 (stereo not shown),-3.15
21,COCCN=C1Sc2nc3ccc(C)cc3cc2CN1Cc1ccco1,-61
22,CN1CCN(Cc2ccc(Sc3ccc(Cl)cc3)c([N+](=O)[O-])c2)CC1,-80.4

row,SMILES,"hERG current change (%, negative = inhibition) at 10uM [%]"
1,COC(=O)Cn1c2nc3ccccc3nc2c2cccc(C)c21,9.86
2,CCN1CCN(C(CNS(=O)(=O)c2ccc(Cl)cc2)c2cccnc2)CC1 (stereo not shown),-74.2
3,O=C(N/C(=C/c1cccc([N+](=O)[O-])c1)C(=O)N1CCOCC1)c1ccc(Br)cc1,-46.6
4,O=C1c2ccc(Oc3ccc4c(c3)C(=O)N(CCCO)C4=O)cc2C(=O)N1CCCO,-1.78
5,CC(=O)NC1C(OCc2ccccc2)OC2COC(C)(C)OC2C1O (stereo not shown),18.3
6,COc1ccc(-n2cc(-c3ccccc3)c3c(NCCOCCO)ncnc32)cc1,-42.9
7,Cn1nc(C(=O)OCc2ccc(F)cc2)c2ccccc2c1=O,3.57
8,Clc1ccc(-n2nnnc2-c2cnc3ccc(Cl)cc3c2-c2ccccc2)cc1,5.46
9,COc1ccc(CCNCC(O)c2ccccc2)cc1.O=C(O)C(=O)O (stereo not shown),-11.4
10,O=C(Nc1cccnc1)c1cnn2c(C(F)F)cc(C3CC3)nc12,-57.6
11,CCCCNC(=O)c1cn(CC)c2ccc(S(=O)(=O)N3CCCCCC3)cc2c1=O,7.01
12,O=C1NC2=C(CCc3ccccc32)C(c2ccc(Br)cc2)N1 (stereo not shown),-56.3
13,Cc1nn(C2CCCCC2)c(N)c1-c1ccccc1,-3.53
14,COc1ccc(OCC(O)CN2CCN(Cc3ccc4c(c3)OCO4)CC2)cc1.Cl (stereo not shown),-47.4
15,COCCN(Cc1cc2cc3c(cc2nc1Cl)OCO3)C(=O)Nc1ccc(OC)cc1,14.7
16,O=C(CNC(=O)c1ccccc1)OCc1cc(=O)n2cc(Br)ccc2n1,-31.6
17,O=C(N/C(=C/c1ccco1)C(=O)N1CCCC1)c1cccs1,-0.326
18,COc1ccccc1N(CC(=O)NCC1CCCO1)C(=O)CNS(=O)(=O)c1ccccc1 (stereo not shown),-0.369
19,O=C(CCn1c(=O)c2ccccc2n(Cc2cccnc2)c1=O)NCc1ccc2c(c1)OCO2,-5.1
20,CCCN1CCC(N2CCN(c3ccc([N+](=O)[O-])cc3)CC2)CC1,-74.3
21,CCCCN(CCCC)/C(N)=N/c1nc(C)cc(C)n1,-80.2
22,CCCCCn1c(SCCCC)nc2c1c(=O)[nH]c(=O)n2C,-3.74

row,SMILES,"hERG current change (%, negative = inhibition) at 10uM [%]"
1,COc1ccc(CCNC(=O)c2ccc(-c3cccc([N+](=O)[O-])c3)o2)cc1OC,-26.7
2,O=C(Nc1ccc2c(c1)OCO2)C1CCCCC1,0.102
3,CCCc1nc2oc3c(=O)[nH]cnc3c2c2c1CCCC2,-56.5
4,Cc1noc(C)c1COC(=O)c1ccc(N(C)C)cc1,-9.83
5,Cc1cc(C)n2nc(C(=O)OCCOc3cccc(Br)c3)nc2n1,-21.6
6,CC(C)N(Cc1cn[nH]c1-c1ccc(-c2ccccc2)cc1)Cc1nccn1C,-71.9
7,COc1ccccc1CNC(=O)CN(c1ccc(C)cc1)S(=O)(=O)c1c(C)nn(C)c1C,-24.1
8,CC(NC(=O)/C=C/c1cnc2ccccc2n1)C12CC3CC(CC(C3)C1)C2 (stereo not shown),-10.1
9,CCN=C(Nc1ccc(Cl)cc1)c1cccnc1,-2.16
10,N[C@@]12CCc3nonc3[C@]1(O)CC(c1ccccc1)=[N+]2[O-],-0.645
11,CCCCCCn1c(SCC(=O)c2ccccc2)nc2c1c(=O)[nH]c(=O)n2C,-26
12,O=c1c2ccccc2ncn1-c1ccccc1[N+](=O)[O-],11.9
13,CCN(CC)CCOc1nnc(-c2ccc(C)cc2)c2ccccc12,-67.7
14,COc1ccc(CSCCc2n[nH]c(=S)n2-c2ccccc2)cc1,20.1
15,COc1ccc(COCC(O)CN2CCC(CN3C(=O)c4cccc5cccc(c45)C3=O)CC2)cc1OC.Cl (stereo not shown),-71.5
16,CN1CCN(C(c2cccs2)c2nnnn2Cc2ccc(F)cc2)CC1.Cl (stereo not shown),-13.1
17,CC(=O)Nc1ccc(Nc2ncnc3ccccc23)cc1,10.9
18,CCOc1ccccc1-n1c(SCC(=O)NC2CCCC2)nnc1-c1ccoc1C,-24
19,COC(=O)C1=CN(CCOC23CC4CC(CC(C4)C2)C3)C=C(C(=O)OC)C1c1ccsc1,10
20,CCOC(=O)C1CCN(C(=O)c2ccc(OC)cc2OC)CC1,-25.5
21,CN(C)CCCN(C(=O)COc1ccc(Cl)cc1)c1nc2c(F)cccc2s1.Cl,-67.1
22,Cl.O=C(c1ccc(Cl)c(S(=O)(=O)N2CCCC2)c1)N1CCN(c2ccc(F)cc2)CC1,-58.5

row,SMILES,"hERG current change (%, negative = inhibition) at 10uM [%]"
1,COC(=O)COc1ccc(C2Nc3c(Cl)ccc(C(=O)O)c3C3C=CCC32)cc1 (stereo not shown),12.9
2,COc1ccc(OC)c(N=Cc2c(O)c3ccccc3oc2=O)c1,12.9
3,Cc1ccn2cc(CCNS(=O)(=O)c3ccc([N+](=O)[O-])cc3)nc2c1,-69.7
4,CCN(c1cccc(C)c1)S(=O)(=O)c1ccc2c(c1)NC(=O)CCS2,8.09
5,CCCCN(C)CC(O)Cn1cc(/C=C/C(=O)c2cccs2)c2ccccc21 (stereo not shown),-33.7
6,COc1cccc(-c2csc(NNC(=O)c3cccs3)n2)c1,-2.17
7,Cc1cc(OCC(=O)NCC(O)c2ccccc2)c2c3c(c(=O)oc2c1)CCCC3 (stereo not shown),12.1
8,Cn1nc(C(F)(F)F)c(-c2ccccc2)c1NC(=O)CSCC(=O)O,12.2
9,O=C(c1c[nH]c2ccccc12)C(O)C(c1ccccc1)N1CCOCC1 (stereo not shown),-0.703
10,Cc1ccc(C(=O)N(Cc2cccnc2)Cc2cc3cc(C)ccc3n3nnnc23)cc1,-23.8
11,O=C(C1CCCN(CCCc2ccccc2)C1)N1CCCCC1 (stereo not shown),-38.8
12,CC(=O)c1ccc(S(=O)(=O)Nc2ccc(C(=O)N(C)CC(=O)Nc3cccc(C)c3C)cc2)cc1,14.5
13,COc1ccc(Cc2noc(CN3CCN(Cc4cccc(Cl)c4)CC3)n2)cc1OC,-11.5
14,CCCCCn1c(=NC(=O)c2cccnc2)c(C#N)cc2c(=O)n3cccc(C)c3nc21,-54.8
15,Cc1cccc2[nH]c3c(N4CCN(C(=O)c5ccco5)CC4)ncnc3c12,-27
16,Cc1ccc(Cc2c(C)nc3nc(SCC(=O)NCCCN4CCCCC4)nn3c2C)cc1,-42.7
17,CCOCCn1c(SC(C)C(C)=O)nc2c1c(=O)[nH]c(=O)n2C (stereo not shown),-42.8
18,Cc1cc(=O)oc(C)c1C(=O)Nc1ccc2nsnc2c1,9.45
19,C=CCc1ccccc1OCC(O)CN1CCN(Cc2ccc3c(c2)OCO3)CC1 (stereo not shown),-91
20,CCN1CCN(c2ccc(S(=O)(=O)N3CCCCC3)cc2NC(=O)Cc2ccccc2)CC1,-33.5
21,O=C(OC(C(=O)NC1CCCC1)c1ccccn1)c1cccs1 (stereo not shown),-3.4
22,O=C(NNC(=O)c1ccccc1-n1cccc1)c1ccccc1,-18.3
